The structures appear in SMILES notation. A number with no mark means an inactive call. Active and inactive are the calls of the source.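 How the source made its calls: active means mean inhibition above 46.5%, the solvent-only control mean plus 3 SD; inactive means the rest.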

Sequence of Nuclear receptor coactivator 2 (Homo sapiens) (Q15596 whole entry, looked up, the tested form may be a part): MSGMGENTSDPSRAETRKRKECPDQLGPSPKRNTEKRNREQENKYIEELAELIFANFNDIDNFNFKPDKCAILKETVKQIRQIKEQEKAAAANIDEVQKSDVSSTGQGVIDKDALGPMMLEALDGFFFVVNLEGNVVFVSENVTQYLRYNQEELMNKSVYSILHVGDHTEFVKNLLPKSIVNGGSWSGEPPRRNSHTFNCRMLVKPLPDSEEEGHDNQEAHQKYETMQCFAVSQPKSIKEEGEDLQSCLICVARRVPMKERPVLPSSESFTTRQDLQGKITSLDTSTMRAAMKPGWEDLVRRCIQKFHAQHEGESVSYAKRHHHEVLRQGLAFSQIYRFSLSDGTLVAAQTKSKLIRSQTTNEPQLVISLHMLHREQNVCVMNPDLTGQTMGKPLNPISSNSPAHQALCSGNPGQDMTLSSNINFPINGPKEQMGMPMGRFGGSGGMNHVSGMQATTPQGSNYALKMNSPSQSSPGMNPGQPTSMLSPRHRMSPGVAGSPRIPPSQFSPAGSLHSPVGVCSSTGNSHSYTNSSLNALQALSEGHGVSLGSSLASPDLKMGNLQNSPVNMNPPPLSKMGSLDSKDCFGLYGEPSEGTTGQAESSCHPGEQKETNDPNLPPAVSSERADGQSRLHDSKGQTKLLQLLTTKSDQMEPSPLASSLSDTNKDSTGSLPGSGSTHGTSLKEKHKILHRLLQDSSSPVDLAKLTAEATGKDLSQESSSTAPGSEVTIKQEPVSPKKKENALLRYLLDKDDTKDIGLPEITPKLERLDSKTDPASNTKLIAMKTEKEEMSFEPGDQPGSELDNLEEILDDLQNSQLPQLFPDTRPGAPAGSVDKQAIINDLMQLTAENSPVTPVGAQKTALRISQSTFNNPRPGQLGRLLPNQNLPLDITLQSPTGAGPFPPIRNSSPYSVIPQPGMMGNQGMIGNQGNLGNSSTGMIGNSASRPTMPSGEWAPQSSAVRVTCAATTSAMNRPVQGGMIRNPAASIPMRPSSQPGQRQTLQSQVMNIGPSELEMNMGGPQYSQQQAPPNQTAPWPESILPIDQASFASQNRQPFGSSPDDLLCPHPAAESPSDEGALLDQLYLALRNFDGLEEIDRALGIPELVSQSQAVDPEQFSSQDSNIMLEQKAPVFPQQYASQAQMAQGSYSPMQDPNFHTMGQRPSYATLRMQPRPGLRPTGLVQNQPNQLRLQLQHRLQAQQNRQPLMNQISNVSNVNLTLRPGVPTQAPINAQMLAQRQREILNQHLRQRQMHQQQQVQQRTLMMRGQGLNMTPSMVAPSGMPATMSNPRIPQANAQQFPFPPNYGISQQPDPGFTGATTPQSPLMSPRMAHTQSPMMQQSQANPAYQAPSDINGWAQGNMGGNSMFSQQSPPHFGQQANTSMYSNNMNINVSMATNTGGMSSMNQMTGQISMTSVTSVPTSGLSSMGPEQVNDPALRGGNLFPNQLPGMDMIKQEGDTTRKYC

The assay has as its target Nuclear receptor coactivator 2 (Homo sapiens) (UniProt Q15596). The assay is described as follows: inhibition of GAL4-SRC2 driven luciferase expression – cell-based, luminescence, HEK293, triplicate, confirmation (AID 652008).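 Further: 0% = DMSO-treated cells and 100% = Gossypol at 36 µM.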 Particulars: HEK293 GAL4-SRC2 luciferase reporter, at 8.9 µM, stronger effect = higher value. Background: Reporter assays use an easily measured gene product as a stand-in for the process of interest.
What is called inhibition is the relative decrease from the control value, in per cent. On to `Cc1cc(C)c(C#N)c(Sc2nc(C)c([N+](=O)[O-])c(C)c2C#N)n1`, for which the inhibition is 25.4%.

As to `O=C1C=CC2(C=C1)O[C@H](Cc1ccccc1)[C@@H](Cc1ccccc1)O2`, the inhibition was 63.8% (active).

As for `O=C(CCCc1ccccc1)c1ccc2c(c1)OCCO2`, the inhibition is 73.9% (active).

As to `O=C(Nc1ccc(Cl)cc1)/C(=C/c1cccc(O)c1)c1nc2ccccc2s1`, the inhibition is 80.7% (active).

As for `C=CC(=O)N1C/C(=C/c2ccccc2)C(=O)/C(=C\c2ccccc2)C1`, the inhibition was 65.3% (active).

Take `CC1CCC/C=C/C(=O)c2c(O)cc(O)cc2CC(=O)O1` (stereo not given): the inhibition was 33.2%.

For the molecule `CCOc1ccc(-c2cc(CCCC(=O)Nc3cccc(OC)c3)no2)cc1`, the inhibition was 58.9% (active).

As for `C#CCN(C[C@@H]1[C@@H](OC(=O)Nc2cccs2)[C@@H](OC(=O)Nc2cccs2)Cn2c(=O)ccc(=O)n21)S(=O)(=O)c1ccc(C)cc1`, the inhibition was 88.2% (active).

With `Cc1cc(C)n2c(Nc3ccc4c(c3)OCCO4)c(-c3cc4ccccc4o3)nc2n1`, the inhibition was -12.5%.

For the molecule `O=C(CCl)Nc1cc2[nH]c(=O)[nH]c2cc1Br`, the inhibition was 74.7% (active).

Consider `COc1cccc(C2=CC(=O)CC(C)(C)C2)n1`, for which the inhibition was 32.9%.

Take `COc1ccc(OC)c(N(CCN2C(=O)c3ccccc3C2=O)C(=O)CCl)c1`: the inhibition is 57.6% (active).

For `O=C1/C(=C\c2ccccc2)CN(C(=O)CCN2CCCCC2)C/C1=C/c1ccccc1`, the inhibition is -4.61%.

Take `N#CC(=C1C=CC(=NO)C(Cl)=C1)c1ccccc1`: the inhibition is 20.3%.

Consider `CCC(C(=O)NCc1ccccc1)n1c(CSCCOc2ccccc2)nc2ccccc21` (stereo not given), for which the inhibition was 78.3% (active).

For the molecule `COc1ccc(/C=C/c2nc3ccccc3c(=O)o2)cc1`, the inhibition is 84.3% (active).

In the case of `Cc1nnsc1C(=O)NC1CCCc2c1cnn2-c1ccc(C(C)(C)C)cc1` (stereo not given), the inhibition is 31.2%.

Take `Cc1scc(C(=O)N/N=C/c2ccc([N+](=O)[O-])o2)c1C`: the inhibition is 68% (active).

`O=C(CCl)N1CCN(S(=O)(=O)Cc2ccccc2)CC1`: the inhibition was 46.2%.

In the case of `Cc1ccc(C(=O)Sc2cccccc2=O)cc1`, the inhibition was 99.2% (active).

In the case of `COc1ccc(CCNc2ncnc3sc(C)cc23)cc1OC`, the inhibition is 25.8%.

For `CC(=O)c1c(C)[nH]c(C(=O)COc2cc(C)ccc2C(C)C)c1C`, the inhibition was 43%.

For the molecule `COc1ccc(-c2noc(CCCC(=O)NC3CCCC3)n2)cc1`, the inhibition is 53.7% (active).

On to `CC1C/C(=C/c2ccncc2)C(=O)/C(=C/c2ccncc2)C1` (stereo not given), for which the inhibition is 90.8% (active).

For `C=CC(=O)N1C/C(=C/c2ccc(Cl)cc2)C(=O)/C(=C\c2ccc(Cl)cc2)C1`, the inhibition is 88.4% (active).

Turning to `CCN(Cc1ccc(OC)c(F)c1)C(=O)CCl`, the inhibition was 49.5% (active).

For the molecule `O=C(CSc1ncccc1C(=O)O)Nc1ccc2c(c1)OCCO2`, the inhibition was -11.1%.

Regarding `O=C(NCCOc1cccnc1)c1ccc(OC2CCN(Cc3ccccn3)CC2)cc1`, the inhibition is 56.5% (active).

Consider `Brc1ccc2ncnc(NCc3ccccc3)c2c1`, for which the inhibition was 54.5% (active).

Turning to `CN(C)CCC(=O)N1C/C(=C/c2ccccc2)C(=O)/C(=C\c2ccccc2)C1`, the inhibition is 55.3% (active).

Take `CC(=O)NC(c1cccc([N+](=O)[O-])c1)c1ccc2cccnc2c1O` (stereo not given): the inhibition was 31.1%.

For the molecule `COc1ccc(-c2cc(-c3nc4ccccn4c3NCc3ccccc3)ccc2OC)cc1`, the inhibition is 98.3% (active).

For the molecule `COc1ccc(C)cc1NS(=O)(=O)c1ccc(-c2cnc(C3CC3)o2)cc1`, the inhibition was 34.7%.

For `Cn1cnc([N+](=O)[O-])c1Oc1ccc2ccccc2c1`, the inhibition was 19.6%.

For the molecule `CC(C)(C)c1ccc(Oc2ccc(NC(=O)C3CC=CCC3C(=O)O)cc2)cc1` (stereo not given), the inhibition was 19.9%.

Turning to `COc1ccc(NC(=O)/C(Cl)=C(/Cl)S(=O)Cc2ccccc2)cn1` (stereo not given), the inhibition is 100% (active).

As to `O=C(NCCc1c[nH]c2ccccc12)c1ccc([N+](=O)[O-])o1`, the inhibition is 15.3%.

For `CCCCCc1c(CC)ncn1CCc1ccccc1OC`, the inhibition was 1.53%.

For the molecule `CC(C)(C)C(=O)Nc1cc2nn(-c3ccccc3)nc2cc1Cl`, the inhibition is 90.3% (active).

Regarding `Cc1ccc(NC(=O)C2=C(c3ccccc3)S(=O)(=O)CCS2(=O)=O)cc1`, the inhibition was 96.9% (active).

These data come from PubChem BioAssay.
